This passage reports outcome and AC50 results from PubChem BioAssay (EPA / NIEHS).

Activity calls are given as the source filed them. Rule for the calls: active = hit-call score of the fitted dose curve at least 0.9, where 1 is the maximum; inactive = score below 0.9.

Experiment [1] has as its target Transcription factor E2F1 (Homo sapiens) (UniProt Q01094). Kind of experiment: ATG_E2F_CIS: Attagene CIS-FACTORIAL HepG2 Assay for human E2F Transcription Factor 1 (AID 2282935). The following applies: HepG2 Attagene cis-reporter, E2F reporter RNA transcripts; actives raise or lower the signal. In a few lines: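 Fluorescent RT-PCR products, digested with HpaI for 2 h at 37 C, are separated by capillary electrophoresis. Source RNA comes from transfected HepG2 cultures treated for 24 h.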

Experiment [2] is described as follows: ATG_E_Box_CIS: Attagene CIS-FACTORIAL HepG2 Assay for human Enhancer Box (E-box) (AID 2282936). As to conditions: HepG2 E-box cis-reporter transcription, actives raise or lower the signal. In a few lines: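 Fluorescent reporter fragments separated by capillary electrophoresis gave the signal; mRNA came from HepG2 cells transfected with cis-element reporters and treated 24 h. Curves fitted bidirectionally relative to DMSO controls.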

The nature of experiment [3]: ATG_M_61_CIS: Attagene CIS-FACTORIAL HepG2 Assay for M61 Transcription Factor (Internal Marker) (AID 2282937). As to conditions: HepG2 Attagene CIS-FACTORIAL M61 internal marker reporter; actives raise or lower the signal. In a few lines: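 Endogenous transcription factor activity in HepG2 is read through transiently transfected cis-element reporter units. After 24 h dosing, RNA undergoes reverse transcription, PCR and primer extension with 6-FAM before capillary electrophoresis; DMSO-referenced bidirectional fit.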

Experiment [4] can be described thus: ATG_EGR_CIS: Attagene CIS-FACTORIAL HepG2 Assay for human Early Growth Response 1 (EGR1) (AID 2282938). The following applies: HepG2 Attagene CIS-FACTORIAL EGR reporter mRNA; actives raise or lower the signal. The essentials: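 Activity is taken as induction or loss of reporter mRNA versus DMSO, fitted bidirectionally. Transcripts from cis-regulated reporter units in transiently transfected HepG2 were measured after 24 h by RT-PCR with capillary electrophoresis.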

Experiment [5] can be described thus: ATG_M_19_CIS: Attagene CIS-FACTORIAL HepG2 Assay for M19 Transcription Factor (Internal Marker) (AID 2282939). The following applies: HepG2 Attagene CIS-FACTORIAL M19 internal marker reporter; actives raise or lower the signal. The essentials:
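HepG2 cells transiently transfected with cis-regulated multiplexed reporter units, dosed 24 h. Reporter mRNA quantified by RT-PCR and capillary electrophoresis; internal background marker fitted bidirectionally versus DMSO.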

A short description of experiment [6]: ATG_ERE_CIS: Attagene CIS-FACTORIAL HepG2 Assay for Estrogen Response Element (ERE) (AID 2282940). The following applies: HepG2 ERE cis-reporter, Attagene RNA transcript; actives raise or lower the signal. In a few lines: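 HepG2 cells transiently transfected with multiplexed cis-element reporter units, measuring endogenous transcription factor activity; ERE reporter mRNA quantified after 24 h exposure by RT-PCR, fluorescent labelling, HpaI digestion and capillary electrophoresis. Bidirectional change versus DMSO.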

A short description of experiment [7]: ATG_Ets_CIS: Attagene CIS-FACTORIAL HepG2 Assay for human Erythroblast Transformation Specific (ETS) (AID 2282941). The following applies: HepG2 ETS cis-reporter transcription, actives raise or lower the signal. The essentials:
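Multiplexed reporter transcript profiling: HepG2, 24 h treatment, total RNA to cDNA, PCR, 6-FAM labelling, HpaI cut, capillary electrophoresis. Gain- or loss-of-signal fitted against DMSO.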

A short description of experiment [8]: ATG_FoxO_CIS: Attagene CIS-FACTORIAL HepG2 Assay for human Forkhead box O (FoxO) (AID 2282943). The following applies: HepG2 Attagene cis-reporter, FoxO element, mRNA; actives raise or lower the signal. The essentials:
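Human hepatoma HepG2 cells carry transiently introduced reporter transcription units controlled by cis promoter elements. Chemical treatment lasted 24 h, and mRNA signal was compared with DMSO.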

The nature of experiment [9]: ATG_GATA_CIS: Attagene CIS-FACTORIAL HepG2 Assay for human GATA Binding Protein (AID 2282944). As to conditions: HepG2 GATA cis-element reporter, Attagene multiplex mRNA; actives raise or lower the signal. The essentials: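 HepG2 cells transiently transfected with multiplexed cis-element reporter units measure endogenous GATA activity; after 24 h compound exposure, reporter mRNA quantified by RT-PCR and capillary electrophoresis. Changes fitted in both directions vs DMSO.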

The nature of experiment [10]: ATG_GLI_CIS: Attagene CIS-FACTORIAL HepG2 Assay for human Zinc Finger Protein GLI1 (AID 2282945). As to conditions: HepG2, Attagene cis-factorial reporter mRNA, GLI element; actives raise or lower the signal. In a few lines: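 Bidirectional curve fits relative to DMSO, using reporter mRNA levels from RT-PCR plus capillary electrophoresis. Cells were HepG2 transiently carrying cis-regulated reporter constructs, harvested 24 h after dosing.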

Experiment [11] in a line: ATG_GRE_CIS: Attagene CIS-FACTORIAL HepG2 Assay for human Glucocorticoid Response Elements (GRE) (AID 2282947). The following applies: HepG2 GRE cis-reporter, Attagene multiplex mRNA; actives raise or lower the signal. In a few lines:
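Multiplexed cis-reporter mRNA induction, HepG2, 24 h post-dose. RT-PCR, FAM-labelled, HpaI-digested amplicons by CE. Bidirectional fit vs DMSO.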

Experiment [12] is described as follows: ATG_ISRE_CIS: Attagene CIS-FACTORIAL HepG2 Assay for human Interferon Regulatory Factor 1 (IRF1) binding to an Interferon-Stimulated Response Element (ISRE) (AID 2282948). As to conditions: HepG2 ISRE cis-reporter (Attagene), mRNA transcription readout; actives raise or lower the signal. In a few lines:
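Signal reflects induction or loss of ISRE-linked reporter mRNA in transiently transfected HepG2 cells after a 24 h treatment, detected by fluorescent RT-PCR fragments on capillary electrophoresis and normalised to DMSO.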

Experiment [13] is described as follows: ATG_M_32_CIS: Attagene CIS-FACTORIAL HepG2 Assay for M32 Transcription Factor (Internal Marker) (AID 2282949).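 Note: background control marker of the multiplexed CIS panel rather than a real target.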 As to conditions: HepG2 Attagene cis-factorial M32 reporter, mRNA; actives raise or lower the signal. In a few lines: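 Transient MRTU transfection of HepG2; 24 h compound treatment; TriZol RNA, oligo(dT) RT, reporter PCR, 6-FAM primer extension, HpaI cut, CE. Gain/loss of signal vs DMSO.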

Experiment [14] can be described thus: ATG_M_06_CIS: Attagene CIS-FACTORIAL HepG2 Assay for M06 Transcription Factor (Internal Marker) (AID 2282950). As to conditions: HepG2 Attagene CIS-FACTORIAL M06 internal marker reporter; actives raise or lower the signal. The essentials: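 Internal background marker within multiplexed cis-reporter HepG2 system. Cells transiently transfected, dosed 24 h; reporter mRNA measured by RT-PCR, HpaI digestion and capillary electrophoresis. Bidirectional fit relative to DMSO.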

Experiment [15] deals with Hypoxia-inducible factor 1-alpha (Homo sapiens) (UniProt Q16665). Kind of experiment: ATG_HIF1a_CIS: Attagene CIS-FACTORIAL HepG2 Assay for human Hypoxia Inducible Factor 1 (HIF1A) (AID 2282951). As to conditions: HepG2 Attagene cis-factorial HIF1a reporter transcription; actives raise or lower the signal. The essentials: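 Fluorescence intensity of capillary-separated, 6-FAM-labelled reporter amplicons gives mRNA induction in HepG2 cells carrying transfected cis-promoter reporter units; cells exposed 24 h, responses fitted up or down from DMSO.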
Chain of Hypoxia-inducible factor 1-alpha (Homo sapiens) (Q16665 whole entry, looked up): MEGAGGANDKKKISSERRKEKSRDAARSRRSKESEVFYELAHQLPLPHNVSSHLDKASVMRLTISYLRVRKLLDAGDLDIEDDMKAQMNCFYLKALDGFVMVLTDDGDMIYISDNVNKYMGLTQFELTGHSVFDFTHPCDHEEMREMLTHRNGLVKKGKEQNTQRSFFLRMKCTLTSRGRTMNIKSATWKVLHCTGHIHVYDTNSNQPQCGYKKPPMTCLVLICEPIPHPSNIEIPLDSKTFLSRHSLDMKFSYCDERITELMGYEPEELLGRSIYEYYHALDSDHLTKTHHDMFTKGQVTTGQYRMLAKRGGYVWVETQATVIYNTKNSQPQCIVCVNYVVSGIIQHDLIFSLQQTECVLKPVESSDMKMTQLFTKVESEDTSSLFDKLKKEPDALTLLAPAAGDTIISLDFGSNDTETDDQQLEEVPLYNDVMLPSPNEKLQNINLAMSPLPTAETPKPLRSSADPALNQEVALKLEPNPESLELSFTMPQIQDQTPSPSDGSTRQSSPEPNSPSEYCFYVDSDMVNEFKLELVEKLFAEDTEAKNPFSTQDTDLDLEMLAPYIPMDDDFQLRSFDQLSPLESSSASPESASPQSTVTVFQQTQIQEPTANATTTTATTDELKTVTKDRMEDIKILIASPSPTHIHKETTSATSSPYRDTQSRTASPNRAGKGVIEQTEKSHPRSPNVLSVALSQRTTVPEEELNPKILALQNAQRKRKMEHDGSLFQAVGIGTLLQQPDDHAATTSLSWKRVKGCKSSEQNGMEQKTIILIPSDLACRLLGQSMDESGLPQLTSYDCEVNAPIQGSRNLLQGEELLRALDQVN

The target of experiment [16] is Heat shock factor protein 1 (Homo sapiens) (UniProt Q00613). Kind of experiment: ATG_HSE_CIS: Attagene CIS-FACTORIAL HepG2 Assay for human Heat Shock Transcription Factor 1 (HSE) (AID 2282953). As to conditions: HepG2 HSE cis-reporter, Attagene RNA transcription; actives raise or lower the signal. The essentials: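 HepG2 cells transfected with cis-promoter reporter units sensing endogenous transcription factor activity; reporter mRNA quantified 24 h post-dose by RT-PCR and capillary electrophoresis of 6-FAM-labelled products. Bidirectional fitting against DMSO.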
Chain of Heat shock factor protein 1 (Homo sapiens) (Q00613 whole entry, looked up): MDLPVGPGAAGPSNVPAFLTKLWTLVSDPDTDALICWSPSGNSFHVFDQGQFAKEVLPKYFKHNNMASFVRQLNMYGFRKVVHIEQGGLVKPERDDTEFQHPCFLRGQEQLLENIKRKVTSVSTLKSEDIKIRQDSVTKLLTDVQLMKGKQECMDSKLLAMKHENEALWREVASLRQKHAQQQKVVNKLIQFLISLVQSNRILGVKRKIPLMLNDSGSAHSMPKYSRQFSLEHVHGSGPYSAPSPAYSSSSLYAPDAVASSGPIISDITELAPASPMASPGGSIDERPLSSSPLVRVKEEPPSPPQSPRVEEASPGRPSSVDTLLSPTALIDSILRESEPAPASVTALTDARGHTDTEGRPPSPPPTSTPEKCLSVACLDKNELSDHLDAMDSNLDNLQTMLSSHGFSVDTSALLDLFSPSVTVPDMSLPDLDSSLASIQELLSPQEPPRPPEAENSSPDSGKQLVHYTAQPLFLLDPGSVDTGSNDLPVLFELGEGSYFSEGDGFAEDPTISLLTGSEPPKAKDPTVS

Experiment [17] addresses Hepatocyte nuclear factor 3-beta (Homo sapiens) (UniProt Q9Y261). Kind of experiment: ATG_FoxA2_CIS: Attagene CIS-FACTORIAL HepG2 Assay for human Forkhead box A2 (FOXA2) (AID 2282942). The following applies: HepG2 cis-reporter transcription factor activity, 24 h; actives raise or lower the signal. In a few lines: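 Reporter transcript induction is measured by fluorescence after capillary electrophoresis of RT-PCR products from HepG2 cells exposed 24 h. Cis-regulated reporter units report endogenous factor activity; curves fitted both directions against DMSO.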

Experiment [18] has as its target Hepatocyte nuclear factor 6 (Homo sapiens) (UniProt Q9UBC0). Kind of experiment: ATG_HNF6_CIS: Attagene CIS-FACTORIAL HepG2 Assay for human Hepatocyte Nuclear Factor 6 (HNF6) (AID 2282952). The following applies: HepG2 Attagene cis-factorial HNF6 reporter transcription; actives raise or lower the signal. In a few lines:
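Endogenous factor activity read in transiently transfected HepG2 via promoter-regulated reporter transcripts. RNA harvested 24 h post-dosing, reverse-transcribed, PCR-amplified, FAM-labelled, HpaI-digested and resolved by capillary electrophoresis; fitted in both directions against DMSO.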

Experiment [19] in a line: ATG_PBREM_CIS: Attagene CIS-FACTORIAL HepG2 Assay for human Phenobarbital-responsive Enhancer Module (PBREM) (AID 2282955). As to conditions: HepG2 PBREM cis-reporter, Attagene multiplexed transcription; actives raise or lower the signal. In a few lines: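 Cells were transfected with cis-element reporter units and treated for 24 h, after which RNA was extracted and reporter transcripts measured by RT-PCR and capillary electrophoresis.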

The nature of experiment [20]: ATG_MRE_CIS: Attagene CIS-FACTORIAL HepG2 Assay for human Metal Responsive Element (MRE) (AID 2282954). The following applies: HepG2 MRE cis-reporter transcription, Attagene multiplex; actives raise or lower the signal. The essentials:
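Multiplexed cis-reporter assay in human HepG2 liver cells, 24 h incubation with test chemical. Reporter transcripts measured by RT-PCR and capillary electrophoresis; values from bidirectional curve fitting versus DMSO.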

Usually AC50 stands for the concentration at which the activity in the assay is half-maximal.

Chain of Hepatocyte nuclear factor 3-beta (Homo sapiens) (Q9Y261 whole entry, looked up): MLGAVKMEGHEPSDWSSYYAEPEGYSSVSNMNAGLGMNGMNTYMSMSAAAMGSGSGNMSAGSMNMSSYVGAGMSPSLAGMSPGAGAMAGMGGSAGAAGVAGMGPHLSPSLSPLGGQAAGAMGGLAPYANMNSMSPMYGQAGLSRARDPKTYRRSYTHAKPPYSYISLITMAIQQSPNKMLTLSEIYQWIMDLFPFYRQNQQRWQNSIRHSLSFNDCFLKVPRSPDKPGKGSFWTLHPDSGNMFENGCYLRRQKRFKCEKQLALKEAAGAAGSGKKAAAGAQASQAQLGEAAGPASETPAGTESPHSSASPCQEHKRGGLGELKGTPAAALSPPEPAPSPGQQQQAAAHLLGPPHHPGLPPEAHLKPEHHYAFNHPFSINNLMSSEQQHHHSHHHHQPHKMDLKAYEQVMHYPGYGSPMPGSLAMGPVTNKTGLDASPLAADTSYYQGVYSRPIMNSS
Chain of Transcription factor E2F1 (Homo sapiens) (Q01094 whole entry, looked up): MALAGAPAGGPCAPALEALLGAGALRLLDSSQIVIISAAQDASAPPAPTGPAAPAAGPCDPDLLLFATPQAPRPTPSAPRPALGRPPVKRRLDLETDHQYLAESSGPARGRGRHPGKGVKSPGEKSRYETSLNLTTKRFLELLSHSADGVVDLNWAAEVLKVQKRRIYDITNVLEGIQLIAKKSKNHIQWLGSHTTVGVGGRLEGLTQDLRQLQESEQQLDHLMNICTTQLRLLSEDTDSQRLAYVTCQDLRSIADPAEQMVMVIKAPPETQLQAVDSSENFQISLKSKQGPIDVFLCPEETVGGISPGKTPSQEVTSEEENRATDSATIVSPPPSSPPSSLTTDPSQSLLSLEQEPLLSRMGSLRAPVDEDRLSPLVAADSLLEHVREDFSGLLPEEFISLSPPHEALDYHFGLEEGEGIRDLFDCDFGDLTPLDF
Chain of Hepatocyte nuclear factor 6 (Homo sapiens) (Q9UBC0 whole entry, looked up): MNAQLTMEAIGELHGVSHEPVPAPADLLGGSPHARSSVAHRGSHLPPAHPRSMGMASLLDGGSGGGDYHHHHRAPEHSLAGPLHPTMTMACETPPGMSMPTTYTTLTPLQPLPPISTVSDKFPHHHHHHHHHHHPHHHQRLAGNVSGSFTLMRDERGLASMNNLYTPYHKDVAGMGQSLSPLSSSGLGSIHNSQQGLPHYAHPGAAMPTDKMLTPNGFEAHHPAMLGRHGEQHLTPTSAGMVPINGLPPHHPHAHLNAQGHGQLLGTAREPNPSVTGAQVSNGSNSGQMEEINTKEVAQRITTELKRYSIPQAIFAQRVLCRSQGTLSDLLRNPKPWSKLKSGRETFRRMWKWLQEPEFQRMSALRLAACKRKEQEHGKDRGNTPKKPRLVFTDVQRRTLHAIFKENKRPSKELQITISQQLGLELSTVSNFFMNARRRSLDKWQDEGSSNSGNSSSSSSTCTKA

As for `CCCC(CCC)C(=O)O`, the molecule was classed as inactive in [1], in [2], in experiment [3], in experiment [4], in experiment [5] and in [6]. Further, the molecule was classed as inactive in [7], in experiment [8], in experiment [9], in experiment [10], in experiment [11] and in [12]. Further, the molecule was called inactive in experiment [13], in experiment [14], in [15] and in experiment [16].
As for `O=C(N[C@H](CO)[C@H](O)c1ccc([N+](=O)[O-])cc1)C(Cl)Cl`, the outcome in experiment [1], in [2], in [3], in [4], in experiment [5] and in experiment [6] was inactive. In addition, the molecule was called inactive in experiment [7], in [17], in experiment [8], in [9], in [10] and in experiment [12]. For the same molecule, the molecule was classed as inactive in [14], in experiment [18], in experiment [16] and in experiment [19].
With `c1ccc2cc3ccccc3cc2c1`, the molecule was classed as inactive in experiment [1], in experiment [2], in experiment [3], in experiment [4], in [5] and in experiment [6]. The result in experiment [7], in [17], in experiment [8], in [9], in experiment [10] and in experiment [11] was inactive. For the same molecule, the molecule was classed as inactive in experiment [12], in [14], in experiment [15] and in experiment [19].
In the case of `O=C1CN(N=Cc2ccc([N+](=O)[O-])o2)C(=O)N1`, the molecule was called inactive in experiment [1], in experiment [2], in experiment [3], in experiment [4], in [5] and in [17]. Further, the molecule was called inactive in [8], in [9], in experiment [10], in experiment [11], in experiment [12] and in [13]. Also, the call in [14], in experiment [16] and in [19] was inactive. The AC50 in [6] is 27.6 µM (active); in experiment [15], 27.3 µM (active).
For `CC(C)c1nnc2ccc(-c3ocnc3-c3cc(F)ccc3F)cn12`, the result in [1], in experiment [2], in [3], in experiment [4], in experiment [5] and in experiment [6] was inactive. For the same molecule, the molecule was classed as inactive in experiment [17], in [8], in [9], in [10], in experiment [11] and in [12]. Also, the molecule was called inactive in [13], in [14], in [15] and in experiment [16]. Also, the AC50 in experiment [20] was 100 µM (active); in experiment [19], 83.4 µM (active).
With `CCCCCCCCCCCCCCO`, the half-maximal activity concentration (AC50) in experiment [1] was 158 µM (active); in experiment [2], 129 µM (active); in [7] it was 159 µM (active); in [17] it was 138 µM (active); in experiment [9], 179 µM (active); in experiment [16], 117 µM (active). In addition, the result in experiment [3], in experiment [4], in experiment [5], in [6], in experiment [8] and in [10] was inactive. Besides, the molecule was called inactive in experiment [12], in experiment [13], in experiment [14] and in experiment [15].
As for `CCCCCCCCN(C)C`, the result in experiment [1], in experiment [2], in experiment [3], in [4], in [5] and in experiment [6] was inactive. Besides, the result in [17], in experiment [8], in experiment [9], in experiment [10], in [11] and in experiment [12] was inactive. Besides, the molecule was classed as inactive in [13], in experiment [14], in experiment [15] and in [20].
As for `CCCCCCCCCCCCCCCCOS(=O)(=O)O`, the result in experiment [1], in experiment [3], in [4], in [5], in experiment [6] and in experiment [7] was inactive. Besides, the molecule was called inactive in experiment [17], in experiment [8], in experiment [9], in experiment [10], in [14] and in experiment [15]. Further, the molecule was classed as inactive in experiment [16] and in [19]. Besides, the concentration at half-maximal activity (AC50) in [2] is 25.8 µM (active); in experiment [12], 22.8 µM (active); in experiment [20], 25.4 µM (active).
